In publication PMC7862700, “An all-to-all approach to the identification of sequence-specific readers for epigenetic DNA modifications on cytosine”:

Assays:
Experiment in all cases: DAPPL (digital affinity profiling via proximity ligation, sequencing); 10 mM Tris-HCl pH 7.5, 50 mM NaCl, 1 mM DTT, 4% glycerol, room temperature, 30 min; GST-TFs on glutathione beads, 16-mer random dsDNA library, 0.1% formaldehyde crosslink after washing; high values mean tight binding
FLI1 = target: T1, FLI1 (Homo sapiens, UniProt Q01543 1-452); conditions: protein: recombinant; tags: N-terminal GST; dsDNA, one strand shown
T1 sequence: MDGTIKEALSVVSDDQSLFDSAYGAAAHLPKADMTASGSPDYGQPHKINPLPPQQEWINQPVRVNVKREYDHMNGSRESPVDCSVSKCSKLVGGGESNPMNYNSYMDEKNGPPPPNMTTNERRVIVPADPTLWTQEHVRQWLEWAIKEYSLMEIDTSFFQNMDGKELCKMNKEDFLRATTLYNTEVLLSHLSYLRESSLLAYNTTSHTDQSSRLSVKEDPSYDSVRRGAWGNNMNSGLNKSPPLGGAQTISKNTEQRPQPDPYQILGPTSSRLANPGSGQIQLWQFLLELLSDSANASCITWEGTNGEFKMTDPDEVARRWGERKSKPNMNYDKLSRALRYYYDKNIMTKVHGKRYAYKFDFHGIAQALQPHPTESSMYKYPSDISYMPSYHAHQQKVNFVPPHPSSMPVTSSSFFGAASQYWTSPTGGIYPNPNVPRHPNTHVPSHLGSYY
Outline: (§1)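 Pools were built from human transcription factors expressed in yeast as GST fusions, captured on glutathione beads and DNA-barcoded, along with a tag-only sample. Incubation with 200 nmole of a 16-mer random double-stranded DNA library lasted 30 min at room temperature in Tris/NaCl/DTT/glycerol buffer, and was followed by washing, 0.1% formaldehyde crosslinking, proximity ligation, PCR amplification and Illumina NextSeq500 sequencing. Binding signal is the quotient of each hexamer's read frequency for a factor and its frequency for the tag-only sample.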

ELK3 = target: T2, ELK3 (Homo sapiens, UniProt P41970 1-407); conditions: protein: recombinant; tags: N-terminal GST; dsDNA, one strand shown
T2 sequence: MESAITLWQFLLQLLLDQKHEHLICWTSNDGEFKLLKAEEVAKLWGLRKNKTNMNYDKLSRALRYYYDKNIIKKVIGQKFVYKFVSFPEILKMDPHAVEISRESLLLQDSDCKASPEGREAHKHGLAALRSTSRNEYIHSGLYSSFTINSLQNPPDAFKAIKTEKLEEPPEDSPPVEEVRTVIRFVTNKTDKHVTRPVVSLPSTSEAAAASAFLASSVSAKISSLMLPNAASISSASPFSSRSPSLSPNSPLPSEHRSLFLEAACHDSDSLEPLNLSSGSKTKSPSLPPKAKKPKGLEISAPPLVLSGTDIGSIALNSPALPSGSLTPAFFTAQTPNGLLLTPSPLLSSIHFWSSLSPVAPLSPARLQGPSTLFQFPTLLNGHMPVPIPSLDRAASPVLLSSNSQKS
Outline: as §1

ETV2 = target: T3, ETV2 (Homo sapiens, UniProt O00321 1-342); conditions: protein: recombinant; tags: N-terminal GST; dsDNA, one strand shown
T3 sequence: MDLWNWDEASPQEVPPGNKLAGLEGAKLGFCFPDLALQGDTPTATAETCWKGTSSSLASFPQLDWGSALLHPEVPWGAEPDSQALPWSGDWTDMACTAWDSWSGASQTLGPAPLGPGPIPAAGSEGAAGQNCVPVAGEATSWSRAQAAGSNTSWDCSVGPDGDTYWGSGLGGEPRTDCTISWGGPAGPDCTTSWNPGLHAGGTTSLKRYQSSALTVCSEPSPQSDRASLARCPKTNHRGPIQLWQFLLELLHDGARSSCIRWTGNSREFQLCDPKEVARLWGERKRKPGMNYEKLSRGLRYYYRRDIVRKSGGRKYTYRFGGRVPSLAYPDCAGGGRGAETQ
Outline: as §1

ELF5 = target: T4, ELF5 (Homo sapiens, UniProt Q9UKW6-2 1-255); conditions: protein: recombinant; tags: N-terminal GST; dsDNA, one strand shown
T4 sequence: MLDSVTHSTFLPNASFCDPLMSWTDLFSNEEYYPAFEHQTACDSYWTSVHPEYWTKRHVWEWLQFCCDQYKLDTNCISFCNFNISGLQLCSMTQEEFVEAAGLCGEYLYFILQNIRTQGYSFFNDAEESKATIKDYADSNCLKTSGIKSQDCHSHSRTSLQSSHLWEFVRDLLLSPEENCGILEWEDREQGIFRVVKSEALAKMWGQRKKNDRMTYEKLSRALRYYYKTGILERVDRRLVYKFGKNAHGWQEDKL
Outline: as §1

CRX = CRX (Homo sapiens, UniProt O43186 1-299); conditions: protein: recombinant; tags: N-terminal GST; dsDNA, one strand shown
Chain of CRX (O43186 whole entry): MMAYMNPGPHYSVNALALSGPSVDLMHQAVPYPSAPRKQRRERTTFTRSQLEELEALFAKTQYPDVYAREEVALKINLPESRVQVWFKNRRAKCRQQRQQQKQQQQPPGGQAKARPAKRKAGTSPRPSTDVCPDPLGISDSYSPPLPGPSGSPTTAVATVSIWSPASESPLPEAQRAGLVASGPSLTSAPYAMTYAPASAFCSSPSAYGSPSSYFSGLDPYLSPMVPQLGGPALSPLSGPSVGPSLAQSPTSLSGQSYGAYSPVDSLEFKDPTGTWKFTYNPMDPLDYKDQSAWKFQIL
Outline: as §1

HSF1 = HSF1 (Homo sapiens, UniProt Q00613 1-529); conditions: protein: recombinant; tags: N-terminal GST; chain copies: 3; dsDNA, one strand shown
Chain of HSF1 (Q00613 whole entry): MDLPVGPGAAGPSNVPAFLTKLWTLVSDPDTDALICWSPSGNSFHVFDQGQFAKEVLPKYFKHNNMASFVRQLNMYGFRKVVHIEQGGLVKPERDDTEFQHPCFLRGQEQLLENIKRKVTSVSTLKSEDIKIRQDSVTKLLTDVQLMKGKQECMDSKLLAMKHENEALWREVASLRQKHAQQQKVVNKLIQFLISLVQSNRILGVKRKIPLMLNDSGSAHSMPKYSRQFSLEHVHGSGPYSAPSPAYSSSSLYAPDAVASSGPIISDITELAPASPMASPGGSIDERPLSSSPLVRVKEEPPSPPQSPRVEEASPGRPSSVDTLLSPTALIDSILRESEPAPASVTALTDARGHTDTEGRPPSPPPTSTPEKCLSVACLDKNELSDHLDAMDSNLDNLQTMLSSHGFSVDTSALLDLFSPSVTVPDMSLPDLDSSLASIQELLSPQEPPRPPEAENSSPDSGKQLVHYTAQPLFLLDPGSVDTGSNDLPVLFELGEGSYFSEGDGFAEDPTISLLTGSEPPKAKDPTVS
Outline: as §1

SPIC = target: T5, SPIC (Homo sapiens, UniProt Q8N5J4 1-248); conditions: protein: recombinant; tags: N-terminal GST; dsDNA, one strand shown
T5 sequence: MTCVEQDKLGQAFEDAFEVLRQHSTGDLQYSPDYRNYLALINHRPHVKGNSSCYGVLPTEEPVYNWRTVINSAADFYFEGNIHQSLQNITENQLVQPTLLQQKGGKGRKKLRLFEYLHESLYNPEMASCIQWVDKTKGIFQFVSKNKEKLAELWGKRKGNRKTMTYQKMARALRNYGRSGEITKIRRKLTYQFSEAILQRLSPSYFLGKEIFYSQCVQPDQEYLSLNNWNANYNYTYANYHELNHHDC
Outline: as §1

Sequence | binding signal (FLI1) | binding signal (ELK3) | binding signal (ETV2) | binding signal (ELF5) | binding signal (CRX) | binding signal (HSF1) | binding signal (SPIC)
CGCACG | 1.1 fold enrichment (6-mer frequency, TF over GST control) | 1.02 fold enrichment (6-mer frequency, TF over GST control) | 1.09 fold enrichment (6-mer frequency, TF over GST control) | 1.02 fold enrichment (6-mer frequency, TF over GST control) | – | – | –
GCTAAC | 1.11 fold enrichment (6-mer frequency, TF over GST control) | 1.18 fold enrichment (6-mer frequency, TF over GST control) | 1.07 fold enrichment (6-mer frequency, TF over GST control) | – | – | – | –
AGCGCT | 1.1 fold enrichment (6-mer frequency, TF over GST control) | 1.14 fold enrichment (6-mer frequency, TF over GST control) | – | 1 fold enrichment (6-mer frequency, TF over GST control) | 1.01 fold enrichment (6-mer frequency, TF over GST control) | – | –
CGTTTG | 1.05 fold enrichment (6-mer frequency, TF over GST control) | 1 fold enrichment (6-mer frequency, TF over GST control) | 1.16 fold enrichment (6-mer frequency, TF over GST control) | 1.1 fold enrichment (6-mer frequency, TF over GST control) | – | – | –
ACTGGA | – | 1.01 fold enrichment (6-mer frequency, TF over GST control) | 1.17 fold enrichment (6-mer frequency, TF over GST control) | – | 1.19 fold enrichment (6-mer frequency, TF over GST control) | 1.56 fold enrichment (6-mer frequency, TF over GST control) | 1.16 fold enrichment (6-mer frequency, TF over GST control)
CGACTG | – | 1.02 fold enrichment (6-mer frequency, TF over GST control) | 1.19 fold enrichment (6-mer frequency, TF over GST control) | 1.04 fold enrichment (6-mer frequency, TF over GST control) | – | 1.02 fold enrichment (6-mer frequency, TF over GST control) | 1 fold enrichment (6-mer frequency, TF over GST control)
AGCAAA | – | 1.04 fold enrichment (6-mer frequency, TF over GST control) | 1.17 fold enrichment (6-mer frequency, TF over GST control) | 1 fold enrichment (6-mer frequency, TF over GST control) | 1.05 fold enrichment (6-mer frequency, TF over GST control) | 1.18 fold enrichment (6-mer frequency, TF over GST control) | –
AGGATG | 1.07 fold enrichment (6-mer frequency, TF over GST control) | – | – | 1.23 fold enrichment (6-mer frequency, TF over GST control) | – | – | –
CGAATC | – | – | – | – | 1.12 fold enrichment (6-mer frequency, TF over GST control) | 1.38 fold enrichment (6-mer frequency, TF over GST control) | 1 fold enrichment (6-mer frequency, TF over GST control)
AGAAGT | – | 1.11 fold enrichment (6-mer frequency, TF over GST control) | 1.03 fold enrichment (6-mer frequency, TF over GST control) | 1.1 fold enrichment (6-mer frequency, TF over GST control) | – | 1.45 fold enrichment (6-mer frequency, TF over GST control) | 1.19 fold enrichment (6-mer frequency, TF over GST control)
GGCTAA | – | 1.02 fold enrichment (6-mer frequency, TF over GST control) | – | – | 1.61 fold enrichment (6-mer frequency, TF over GST control) | 1.15 fold enrichment (6-mer frequency, TF over GST control) | 1.03 fold enrichment (6-mer frequency, TF over GST control)
CGTAAA | – | 1.17 fold enrichment (6-mer frequency, TF over GST control) | 1.21 fold enrichment (6-mer frequency, TF over GST control) | 1.14 fold enrichment (6-mer frequency, TF over GST control) | 1.15 fold enrichment (6-mer frequency, TF over GST control) | 1.17 fold enrichment (6-mer frequency, TF over GST control) | 1.09 fold enrichment (6-mer frequency, TF over GST control)
AGCGAT | – | 1.23 fold enrichment (6-mer frequency, TF over GST control) | – | – | 1.29 fold enrichment (6-mer frequency, TF over GST control) | 1.1 fold enrichment (6-mer frequency, TF over GST control) | 1.11 fold enrichment (6-mer frequency, TF over GST control)
CGAACG | – | – | 1.09 fold enrichment (6-mer frequency, TF over GST control) | – | – | 1.2 fold enrichment (6-mer frequency, TF over GST control) | 1.11 fold enrichment (6-mer frequency, TF over GST control)
GGTAAA | – | 1.04 fold enrichment (6-mer frequency, TF over GST control) | 1.03 fold enrichment (6-mer frequency, TF over GST control) | 1.1 fold enrichment (6-mer frequency, TF over GST control) | 1.07 fold enrichment (6-mer frequency, TF over GST control) | 1.04 fold enrichment (6-mer frequency, TF over GST control) | –
CTAGCG | – | – | 1.09 fold enrichment (6-mer frequency, TF over GST control) | 1.07 fold enrichment (6-mer frequency, TF over GST control) | 1.06 fold enrichment (6-mer frequency, TF over GST control) | 1.3 fold enrichment (6-mer frequency, TF over GST control) | 1.03 fold enrichment (6-mer frequency, TF over GST control)
TAGCGT | – | – | – | – | 1.15 fold enrichment (6-mer frequency, TF over GST control) | 1.04 fold enrichment (6-mer frequency, TF over GST control) | 1.02 fold enrichment (6-mer frequency, TF over GST control)
GACTTA | – | – | – | – | 1.93 fold enrichment (6-mer frequency, TF over GST control) | 1.34 fold enrichment (6-mer frequency, TF over GST control) | 1.08 fold enrichment (6-mer frequency, TF over GST control)
CGAAGG | – | – | – | – | – | 1.31 fold enrichment (6-mer frequency, TF over GST control) | 1.08 fold enrichment (6-mer frequency, TF over GST control)
AAGATC | – | 1.02 fold enrichment (6-mer frequency, TF over GST control) | 1.13 fold enrichment (6-mer frequency, TF over GST control) | 1 fold enrichment (6-mer frequency, TF over GST control) | 1.37 fold enrichment (6-mer frequency, TF over GST control) | 1.35 fold enrichment (6-mer frequency, TF over GST control) | 1.19 fold enrichment (6-mer frequency, TF over GST control)
CATTAA | – | – | 1.04 fold enrichment (6-mer frequency, TF over GST control) | – | 1.92 fold enrichment (6-mer frequency, TF over GST control) | 1.36 fold enrichment (6-mer frequency, TF over GST control) | 1.08 fold enrichment (6-mer frequency, TF over GST control)
CATAAT | – | – | 1 fold enrichment (6-mer frequency, TF over GST control) | – | 1.93 fold enrichment (6-mer frequency, TF over GST control) | 1.37 fold enrichment (6-mer frequency, TF over GST control) | 1.24 fold enrichment (6-mer frequency, TF over GST control)
AGAAAA | – | 1 fold enrichment (6-mer frequency, TF over GST control) | 1.1 fold enrichment (6-mer frequency, TF over GST control) | 1.02 fold enrichment (6-mer frequency, TF over GST control) | 1.27 fold enrichment (6-mer frequency, TF over GST control) | 2.39 fold enrichment (6-mer frequency, TF over GST control) | 1.04 fold enrichment (6-mer frequency, TF over GST control)
ATCAAA | – | 1.08 fold enrichment (6-mer frequency, TF over GST control) | 1.11 fold enrichment (6-mer frequency, TF over GST control) | 1.02 fold enrichment (6-mer frequency, TF over GST control) | 1.31 fold enrichment (6-mer frequency, TF over GST control) | 1.1 fold enrichment (6-mer frequency, TF over GST control) | –
